Measured values taken from PubChem BioAssay AID1671202 (University of Kansas High Throughput Screening Laboratory, 2021).
Where “and” joins values, the source holds several entries; their conditions need not be identical. Equal values may be shown once. About 6,900 (3.6%) of roughly 190,000 compounds were called active. Many of the other results were omitted from the sample, so actives are more common in it than they were. Unmarked numbers belong to inactive results. No stated cut-off is given here; in the data, active means inhibition above about 50%; inactive means the rest.

target: Huntingtin (Homo sapiens) (UniProt P42858); test: mutant huntingtin-calmodulin interaction inhibitors – biochemical, AlphaScreen, primary screen (AID 1671202); details: AlphaScreen His-mHTT/GST-CaM binding, luminescence; at 15 µM, hits give high values;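 further: 0% = both proteins with DMSO and 100% = one protein alone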
Sequence (P42858 whole entry, looked up, stated change not applied): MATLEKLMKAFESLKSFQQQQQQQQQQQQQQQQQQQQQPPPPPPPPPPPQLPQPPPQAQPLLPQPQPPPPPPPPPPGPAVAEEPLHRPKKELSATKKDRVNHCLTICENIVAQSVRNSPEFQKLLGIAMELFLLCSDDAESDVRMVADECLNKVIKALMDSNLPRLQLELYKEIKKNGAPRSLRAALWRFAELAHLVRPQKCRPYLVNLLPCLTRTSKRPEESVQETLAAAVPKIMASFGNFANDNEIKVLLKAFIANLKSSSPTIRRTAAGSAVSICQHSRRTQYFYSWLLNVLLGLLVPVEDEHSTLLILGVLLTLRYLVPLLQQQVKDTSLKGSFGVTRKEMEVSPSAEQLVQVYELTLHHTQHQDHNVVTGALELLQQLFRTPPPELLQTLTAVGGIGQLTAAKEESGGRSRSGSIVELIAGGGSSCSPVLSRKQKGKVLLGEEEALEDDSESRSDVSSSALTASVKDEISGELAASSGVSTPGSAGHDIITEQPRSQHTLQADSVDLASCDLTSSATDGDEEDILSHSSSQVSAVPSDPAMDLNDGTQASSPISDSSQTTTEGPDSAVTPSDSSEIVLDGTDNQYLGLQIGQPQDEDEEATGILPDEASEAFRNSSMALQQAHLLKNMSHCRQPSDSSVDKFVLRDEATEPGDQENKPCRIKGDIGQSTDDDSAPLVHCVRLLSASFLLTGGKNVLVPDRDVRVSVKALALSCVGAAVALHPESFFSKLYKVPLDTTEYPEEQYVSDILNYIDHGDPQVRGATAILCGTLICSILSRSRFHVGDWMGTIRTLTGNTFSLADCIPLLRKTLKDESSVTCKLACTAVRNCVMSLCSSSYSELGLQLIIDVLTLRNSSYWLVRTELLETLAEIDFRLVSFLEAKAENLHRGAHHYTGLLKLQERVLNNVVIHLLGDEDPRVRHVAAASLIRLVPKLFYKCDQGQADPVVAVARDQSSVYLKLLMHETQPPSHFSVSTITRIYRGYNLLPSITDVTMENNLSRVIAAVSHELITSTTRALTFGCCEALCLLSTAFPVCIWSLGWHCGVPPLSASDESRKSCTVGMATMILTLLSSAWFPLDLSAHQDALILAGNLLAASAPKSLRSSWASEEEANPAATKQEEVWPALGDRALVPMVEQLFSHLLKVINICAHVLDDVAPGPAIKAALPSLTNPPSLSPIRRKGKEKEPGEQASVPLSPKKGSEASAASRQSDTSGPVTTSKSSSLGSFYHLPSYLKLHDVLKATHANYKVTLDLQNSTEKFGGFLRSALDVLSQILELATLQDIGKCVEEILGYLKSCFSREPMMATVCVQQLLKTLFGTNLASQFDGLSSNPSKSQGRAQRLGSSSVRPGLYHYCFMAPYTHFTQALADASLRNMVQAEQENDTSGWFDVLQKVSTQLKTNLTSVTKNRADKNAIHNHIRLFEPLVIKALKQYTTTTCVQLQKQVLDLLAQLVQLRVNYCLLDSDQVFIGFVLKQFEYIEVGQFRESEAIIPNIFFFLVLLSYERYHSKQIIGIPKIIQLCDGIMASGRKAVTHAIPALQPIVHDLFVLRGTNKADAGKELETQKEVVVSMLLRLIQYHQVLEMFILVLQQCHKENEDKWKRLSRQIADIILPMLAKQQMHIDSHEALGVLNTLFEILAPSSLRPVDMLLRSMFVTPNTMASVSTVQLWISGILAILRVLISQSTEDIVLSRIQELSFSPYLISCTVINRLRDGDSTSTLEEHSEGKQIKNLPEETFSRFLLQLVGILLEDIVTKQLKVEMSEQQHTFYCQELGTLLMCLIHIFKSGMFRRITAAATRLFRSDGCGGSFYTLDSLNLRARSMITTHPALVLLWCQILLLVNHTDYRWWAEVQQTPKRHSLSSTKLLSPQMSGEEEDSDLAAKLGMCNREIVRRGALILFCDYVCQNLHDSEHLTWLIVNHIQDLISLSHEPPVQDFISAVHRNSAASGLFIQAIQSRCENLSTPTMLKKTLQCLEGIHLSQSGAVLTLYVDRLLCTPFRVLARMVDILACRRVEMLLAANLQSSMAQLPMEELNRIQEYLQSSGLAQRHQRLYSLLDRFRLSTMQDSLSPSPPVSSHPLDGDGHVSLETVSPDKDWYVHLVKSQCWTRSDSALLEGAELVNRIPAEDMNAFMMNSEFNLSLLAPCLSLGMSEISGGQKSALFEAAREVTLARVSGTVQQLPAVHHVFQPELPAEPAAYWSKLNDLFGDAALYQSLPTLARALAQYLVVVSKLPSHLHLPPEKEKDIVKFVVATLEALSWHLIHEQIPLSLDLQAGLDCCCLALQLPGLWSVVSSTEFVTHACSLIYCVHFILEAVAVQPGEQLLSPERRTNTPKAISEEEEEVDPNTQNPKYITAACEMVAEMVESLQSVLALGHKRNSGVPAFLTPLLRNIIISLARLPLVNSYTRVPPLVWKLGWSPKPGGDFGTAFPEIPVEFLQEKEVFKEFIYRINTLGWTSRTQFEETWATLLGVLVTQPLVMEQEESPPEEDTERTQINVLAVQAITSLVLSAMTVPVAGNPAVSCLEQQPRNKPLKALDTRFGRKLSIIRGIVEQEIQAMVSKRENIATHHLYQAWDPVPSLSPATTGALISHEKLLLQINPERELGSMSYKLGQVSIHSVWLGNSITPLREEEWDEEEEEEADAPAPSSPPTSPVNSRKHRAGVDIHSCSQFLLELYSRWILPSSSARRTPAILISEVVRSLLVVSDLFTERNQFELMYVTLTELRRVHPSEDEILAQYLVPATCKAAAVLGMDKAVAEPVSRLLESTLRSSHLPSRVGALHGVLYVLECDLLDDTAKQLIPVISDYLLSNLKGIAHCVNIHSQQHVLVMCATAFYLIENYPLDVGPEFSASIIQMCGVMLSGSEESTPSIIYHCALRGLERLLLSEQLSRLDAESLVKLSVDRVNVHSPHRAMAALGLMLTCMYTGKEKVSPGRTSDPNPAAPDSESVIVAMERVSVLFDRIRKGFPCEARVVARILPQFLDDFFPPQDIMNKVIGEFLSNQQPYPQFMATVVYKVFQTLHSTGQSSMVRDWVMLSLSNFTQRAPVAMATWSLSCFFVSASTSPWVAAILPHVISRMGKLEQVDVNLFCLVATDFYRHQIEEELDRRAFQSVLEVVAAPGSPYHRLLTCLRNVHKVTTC

Row | Structure (SMILES) | inhibition
1 | Cc1ccc(S(=O)(=O)Nc2cc(S(=O)(=O)O)c(N)c3c2C(=N)c2ccccc2C3=O)cc1 | 94% (active)
2 | Cn1c(=O)c2c(-c3ccccc3)n(-c3cccc([N+](=O)[O-])c3)cc2n(C)c1=O | 38%
3 | O=C(c1cccc(Cl)c1)N1CCN(Cc2ccccc2)CC1 | 4.6%
4 | c1cc(N2CCCCCC2)ncc1-c1noc(CN2CCCC2)n1 | 15.8%
5 | CCC(CC)NC(=O)C1CCc2nc(N3CCN(C(C)=O)CC3)sc2C1 (stereo not given) | 11.6%
6 | O=[N+]([O-])c1ccccc1/C=C/CN1CCC(O)CC1 | -1.3%
7 | Cc1ccc(N2C(=O)C3C4C=CC(CC4)C3C2=O)cc1Cl (stereo not given) | -5%
8 | O=C(Nc1cccn2cnnc12)c1ccccn1 | 62% (active)
9 | COc1ccc(NC(=O)c2ccc(OC)cc2)cc1 | -2%
10 | Cc1ccc(NC(=O)Cn2cccc2-c2nnc(C3CCC3)o2)cc1 | 12.1%
11 | CC(=O)NCc1csc(C2CCN(S(=O)(=O)c3ccc(C)cc3C)CC2)n1 | 6.65%
12 | COc1ccc(-c2csc(=Nc3ccccc3)n2C)cc1 | 29%
13 | COc1ccc(-n2nc3cc(C)c(NC(=O)c4ccccc4F)cc3n2)cc1 | -3.4%
14 | Cc1cc(C)c(C(=O)Nc2nc3ccc(S(C)(=O)=O)cc3s2)c(C)c1 | -1.4%
15 | Cc1cc2[nH]c(C(=O)Nc3ccccc3F)c(CN3CCOCC3)c2s1 | 23%
16 | COc1ccccc1N1CCN(C(=O)CSCc2ccccc2C)CC1 | 66.4% (active)
17 | COCc1cc(C)nc2sc(C3=NC(C)(C)Cc4ccccc43)c(N)c12 | 58% (active)
18 | COc1cccc(CN2CCN(C/C=C/c3ccccc3)CC2)c1OC | 6.9%
19 | COc1ccc(-c2cn3ccn(-c4ccc(F)c(Cl)c4)c(=O)c3n2)cc1OC | -2.4%
20 | Cc1ccc(NC2CC(=O)N(c3cccc(Cl)c3)C2=O)cc1 (stereo not given) | -2%
21 | COc1ccccc1-c1nc(C2CCN(C(=O)c3cc4cc(Cl)ccc4[nH]3)CC2)no1 | 80.8% (active)
22 | O=C1CC(c2cccs2)CC2=C1C(c1cccc(Cl)c1)Nc1ccccc1N2 (stereo not given) | 26%
23 | CC(C)c1ccc(C2N3CC4(C)CN2CC(C)(C3)C4O)cc1 (stereo not given) | -5% and 3.2%
24 | COc1cc(NCCCCN2C(=O)c3ccccc3C2=O)c2nccc(C)c2c1 | 4%
25 | CCOC(=O)C1CCc2sc(NC(=O)Cn3nc(C)cc3C)nc21 (stereo not given) | -9.9%
